# The whole screen tested about 220,000 compounds, of which about 2,300 (1%) were called active. Inconclusive results (about 6%) are left out. The list comes from a sample in which actives are over-represented; it also holds similar structures and randomly drawn compounds. A number with no mark means an inactive call. Calls come from the whole dose curve; as a rule, active = well fitted inhibition curve with a large enough effect; inconclusive = small, poorly fitted or top-dose-only effect, or effect the other way; inactive = no such curve, though single readings can be large or run the other way.
# Target: Neuropeptide S receptor (Homo sapiens) (UniProt Q6W5P4)
# Sequence (Q6W5P4 whole entry, looked up): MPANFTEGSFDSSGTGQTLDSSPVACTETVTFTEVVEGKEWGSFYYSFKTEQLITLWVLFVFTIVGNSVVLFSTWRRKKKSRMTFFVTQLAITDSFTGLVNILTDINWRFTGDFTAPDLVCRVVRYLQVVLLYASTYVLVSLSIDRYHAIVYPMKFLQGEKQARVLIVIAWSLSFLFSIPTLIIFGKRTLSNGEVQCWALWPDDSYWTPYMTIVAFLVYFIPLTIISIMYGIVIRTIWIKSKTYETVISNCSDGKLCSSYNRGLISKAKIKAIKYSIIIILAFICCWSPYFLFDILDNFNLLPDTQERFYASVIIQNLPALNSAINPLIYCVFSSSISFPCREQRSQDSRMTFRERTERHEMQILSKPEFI
# Assay: qHTS Assay for Antagonists of the Neuropeptide S Receptor: cAMP Signal Transduction; note: nearly all actives have a fitted effect of over 50% in size
# Settings: CHO-NPSR cells, cAMP TR-FRET, antagonist mode; series mostly up to 38.3 µM; activity change, negative = inhibition: at the top concentration
# Description: NIH Chemical Genomics Center [NCGC] NIH Molecular Libraries Probe Production centers Network [MLPCN] MLPCN Grant: X01-DA026210-01 Assay Submitter (PI): Heilig, Markus Alexander NCGC Assay Overview: Neuropeptide S receptor (NPSR), previously known as GPR154, is a recently de-orphanized G protein coupled receptor. Its endogenous ligand is the 20 amino acids peptide Neuropeptide S (NPS). […] NPS and its receptor are found in various tissues. Specifically they are highly expressed in brain areas that have been implicated in modulation of arousal, stress and anxiety. Central administration of NPS in mice produces an unusual profile of activity by inducing wakefulness and arousal, while at the same time suppressing anxiety. Therefore, NPSR may represent a novel drug target for the treatment of sleep and anxiety disorders. To identify NPSR antagonists, we developed a cell-based cAMP assay. NPS can stimulate the production of cAMP in Chinese hamster ovary cells stably expressing NPS receptor. This change in intracellular cAMP level can be detected by a homogeneous LANCE cAMP assay based on the TR-FRET (time resolved fluorescence resonance energy transfer) between a europium-labeled cAMP tracer complex and a cAMP-specific antibody labeled with Alexa Fluor 647. The europium-labeled cAMP tracer complex is formed by the tight interaction between Biotin-cAMP (b-cAMP) and streptavidin labeled with Europium-W8044 chelate (Eu-SA). Light pulse at 320 nm excites the europium of the cAMP tracer and the energy emitted is transferred to the Alexa molecule bound to the cAMP antibody, generating a TR-FRET signal at 665 nm. Residual energy from the europium will produce a light at 620 nm. The native unlabeled cAMP from cell lysates competes with the europium-cAMP tracer for antibody binding and reversely reduces the emission signal of Alexa by interrupting FRET between the two labeled molecules. Both emission signals from the FRET donor (620 nm) and the acceptor (665 nm) can be detected by a plate reader in the TRF mode. Expression of result in fluorescence ratio (665 nm/620 nm) helps to normalize differences due to cell density and reagent dispensing. This assay was successfully optimized to a 1536-well plate format.
# NCGC Assay Protocol Summary: A Chinese hamster ovary (CHO) cell line stably expressing the NPS receptor (CHO-NPSR) was obtained from Dr. Heilig lab at NIAAA and maintained in F-12 Kaighn's media (Invitrogen, Carlsbad, CA, 21127) supplemented with 10 % FBS, 100 units/ml penicillin, 100 ug/ml streptomycin and 250 ug/ml geneticin at 37C, 5% CO2 in a humidified atmosphere. Before the assay, aliquots of cells were frozen and stored at -135C. The assay was performed in 1536-well format. Data are reported for both the ratio of the two emission wavelengths, and also for the component 'donor' channel, Em2=620. Data were normalized to the controls for basal activity (DMSO only) and 100% inhibition (No NPS control). IC50 values were determined from concentration-response data modeled with the standard Hill equation. NPS 1536-well assay protocol: (1) Fresh or frozen CHO-NPSR cells were suspended in F-12 Kaighn's media supplemented with 10 % FBS, 100 units/ml penicillin and 100 ug/ml streptomycin. Cells were plated at 4 ul/well (1200 cells) to white, tissue culture treated 1536-well plates, and then cultured at 37C, 5 % CO2 for 16 to 30 hours. (2) Add 23 nl/well of compound in DMSO solution. The final titration for each compound was between 0.6 nM and 46 uM. (3) Add 1 ul of stimulation reagent (1X HBSS buffer, 5 mM HEPES, 0.1% BSA, 500 uM RO-201724 (Sigma-Aldrich, B8279), 1.5% Alexa 647-labeled anti-cAMP antibody (from Perkin Elmer), 100 nM NPS) (4) Incubation at 37C, 5 % CO2 for 60 min. (5) Add 1 ul/well detection reagent. Detection reagent was prepared by adding biotin labeled cAMP (4%), streptavidin labeled with Europium-W8044 chelate (1.33%) and TritonX-100 (1%) to detection buffer. […]
# % is set by controls: 0 for no effect and ±100 for the full control effect; potency is the fitted concentration of half-maximal effect.
Compound,Potency,"activity change, negative = inhibition"
COC(=O)c1cc(C(=O)OCC(=O)Nc2cc(C)on2)cc([N+](=O)[O-])c1,,-14.2%
O=S(=O)(NCc1ccco1)c1cnc(Cl)c(Cl)c1,,25.6% [at 7.67 µM]
O=C(Cn1cnc2ccccc2c1=O)Nc1cccc(S(=O)(=O)N2CCCCC2)c1,,-8.02%
O=C(NNC(=O)c1csc(-c2cccnc2)n1)Nc1ccc(Cl)cc1,,-1.58%
C/C(=N\OCC(=O)O)c1ccc(Cl)cc1,,9.86% [at 7.67 µM]
O=C(/C=C/c1ccccc1[N+](=O)[O-])NCC1CCCO1 (stereo not drawn),,12.9%
Cc1nc2nc(SCC(=O)c3ccccc3)[nH]c2cc1Br,,-26.3%
COc1ccc(C(CCN(Cc2ccc(OC)c(OC)c2)C(=O)CCl)c2ccccc2)cc1 (stereo not drawn),5.01 µM (active),
CC(=O)c1c(C)[nH]c(=S)c(C#N)c1-c1ccc(F)cc1,,-16.5%
S=c1[nH]c2ccccc2c2ccccc12,,-17.7%
Cc1cccc(-[n+]2c(-c3cccc(Br)c3)[nH]c3nc4ccccc4nc32)c1,10 µM (active),
CCOC(=O)c1c(C)[nH]c(=S)c(C#N)c1-c1ccccc1,7.94 µM (active),
O=C(/C=C/c1ccccc1[N+](=O)[O-])OC1CCCCC1=O (stereo not drawn),,1.58%
COc1ccc(C(CC(=O)N2CCN(c3ccccc3)CC2)c2c(O)cc(OC)cc2OC)cc1 (stereo not drawn),,-25.2%
O=C(Nc1ccccc1)Nc1nnc(COc2ccccc2F)s1,,-5.72%
O=[N+]([O-])c1c(NCCO)cc(Sc2nc3ccccc3s2)c2nonc12,10 µM (active),
COCc1cc(=O)[nH]c(-c2ccc(C(F)(F)F)cc2)n1,,-8.06%
N#CC1=C(N)Oc2c(sc3ccccc23)C1c1ccco1 (stereo not drawn),,-7.26% [at 7.67 µM]
Cn1c(SCC(=O)c2ccc(F)cc2)nnc1-c1ccccn1,,-7.53%
CCN(CC)CCC(c1cc(OC)c(OC)c(OC)c1)c1c(OC)cc(OC)c2c(-c3ccccc3)cc(=O)oc12 (stereo not drawn),,-24.9%
CCCCCCCCCCCCC(NC(C)=O)(C(=O)OCC)C(=O)OCC,,40.3%
COc1ccc(N2C(=O)c3ccccc3NC2c2ccc(OC)c(CN3CCOCC3)c2)cc1 (stereo not drawn),,-35.7%
O=C(Nc1nc2ccc([N+](=O)[O-])cc2s1)c1ccncc1,,-23.6%

Compound,Potency,"activity change, negative = inhibition"
O=C(NCC(c1cccs1)N1CCOCC1)c1cc(-c2ccccn2)nc2ccccc12 (stereo not drawn),,7.93%
O=C1CN(c2nc(-c3ccccc3)c3cc(Br)ccc3n2)c2ccccc2N1,6.31 µM (active),
Cc1ccc(NC(=O)/C(=C/c2ccc([N+](=O)[O-])cc2)NC(=O)c2ccccc2)cc1,,7.14%
Cc1ccc(-c2c[n+](CC(=O)Nc3ccccc3)c3n2CCC3)cc1,,-1.52%
CCOC(=O)c1c(C)[nH]c2c1-c1ccccc1C(=O)C2=O,,6.24%
C=CCCN(Cc1ccccc1)S(=O)(=O)c1ccccc1Br,,-39.7%
Cn1c(C(=O)O)ccc1S(=O)(=O)N(Cc1ccccc1)Cc1ccccc1,,35.6%
O=C(CN1CCCCC1)Nc1ccccc1Cl,,-3.09%
S=c1[nH]nc(-c2cccnc2)n1/N=C/C(Cl)=C\c1ccccc1,,-30.4%
Cc1ccc(C2C3=C(Nc4[nH]n(-c5ccccc5)c(=O)c42)c2ccccc2C3=O)cc1 (stereo not drawn),,-43.2%
CC1CC2=C(CC1/C=N/NC(N)=S)C(C)(C)CCC2 (stereo not drawn),12.6 µM (active),
O=C(Nc1ccc(Sc2ccc(Br)cc2)cc1)c1ccco1,,-22.6% [at 46.1 µM]
CN(c1ccccc1)S(=O)(=O)c1ccc(Cl)c(C(=O)OCC(=O)NCc2ccco2)c1,,-0.308%
COc1ccc(NC(=O)CCN2C(=O)/C(=C/c3ccc4c(c3)OCO4)SC2=S)cc1,,3.47%
C#CCO[C@@H]1C[C@H](n2cnc3c(=O)[nH]c(NC(=O)C(C)C)nc32)O[C@@H]1CO,,10.8%
Nc1ccccc1Sc1cc(Cl)nnc1Cl,,-25.8%
Cc1ccc2cc(/C=N/Nc3ccc(C(=O)O)cc3)c(Cl)nc2c1,,-22.4%
Cc1sc(NC(=S)NC(=O)c2cccs2)nc1-c1ccc(CC(C)C)cc1,12.6 µM (active),
COc1ccc(C(=O)N/N=C2\CCS(=O)(=O)c3ccc(F)cc32)cc1OC,,-2.66%
Cc1ccc(C(=O)NNC2=Nc3cc([N+](=O)[O-])ccc3OC2)cc1,,-1.29% [at 7.67 µM]
CCC1=NN2C(=N)/C(=C/c3cc(C)n(-c4ccccc4)c3C)C(=O)N=C2S1,,19.1%
N#C/C(=C\N1CCOCC1)S(=O)(=O)c1ccc(Cl)cc1,,14.9%
O=C(O)CC12CC3CC(C1)CC(n1ncc(NCc4ccc(F)cc4)c(Cl)c1=O)(C3)C2,,-4.32%

Compound,Potency,"activity change, negative = inhibition"
CC1(C)Cc2nc3sc4c(SCC(=O)NC(c5ccccc5)c5ccccc5)ncnc4c3cc2CO1,1.26 µM (active),
Nc1nc(SC23CC4CC(CC(C4)C2)C3)ns1,,7.63%
Cn1c(S(=O)(=O)O)nc2ccccc21,,22.2%
CCC(=O)NC(=S)Nc1ccc(NC(=O)c2ccco2)c(Cl)c1,,-27.6%
Cc1cc(-c2n[nH]c(=S)n2/N=C/c2ccco2)n[nH]1,,2.84%
Cc1cc(C)cc(NC(=O)NC2CCN(CC(=O)Nc3cccc(Cl)c3C)CC2)c1,,-25.3%
O=C(COc1ccccc1)N1CCN=C1SCc1cccc(F)c1,,-1.12%
CC(=O)Nc1ccc(CC#N)cc1,,-15.3%
CN(C)C(=S)Nc1ccc(Br)cc1Cl,,-9.99%
COc1cc(C(CCN2CCN(c3ccccc3)CC2)c2c(OC)cc(OC)c3ccc(=O)oc23)cc(OC)c1OC (stereo not drawn),10 µM (active),
Cn1cnc(S(=O)(=O)Nc2ccc3c(c2)OCCO3)c1,,9.08%
N#CCCCn1c(O)c(N=NC(=O)C(O)c2ccccc2)c2ccccc21 (stereo not drawn),,-19.2%
O=C(NCc1ccccn1)c1cc(Br)ccc1Cl,,7.75%
Cc1cc(-c2nc(C)c(-c3nnc(SCC(=O)Nc4ccccc4)n3C)s2)no1,,5.55%
O=C(NNC(=S)NC1CC2CCC1C2)c1ccc(Cl)cc1 (stereo not drawn),,-26.4%
COCCN(CCOC)C(=S)Nc1ccccc1Cl,,8.02%
CCN(CC)P(=O)(Nc1ccc(SC(F)F)cc1)c1ccc(N(C)C)cc1NC(=O)c1ccco1 (stereo not drawn),5.01 µM (active),
O=C(O)CCC(=O)Nc1nc2ccc([N+](=O)[O-])cc2s1,,36.1%
N/C(=N\OC(=O)CCn1cccc(C(F)(F)F)c1=O)c1ccc(OC(F)(F)F)cc1,,-8.1%
Cc1nn(-c2ccccn2)c2c1C(c1ccncc1)C1=C(CC(C)(C)CC1=O)N2 (stereo not drawn),,-14.2% [at 46.1 µM]
Cc1cc(-c2n[nH]c(=S)n2/N=C/C(Br)=C/c2ccccc2)n[nH]1,3.98 µM (active),
Cc1oc(C(N)=O)cc1COc1ccc(C(N)=O)cc1,,11.4%
